What was measured:
Experiment in all cases: PBM binding z-score (relative to random genomic background probes); higher = stronger binding; sequences stand for … in GC…GCGATTGACAGCGTAGAATGAAGG
[1] = system: FXR:RXRa (NR concentration 270 nM, RXRa partner concentration 90 nM)
Procedure, shortened: (§1)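 Probes were double-stranded and carried 34-nt variable regions with direct-repeat seeds, single-nucleotide variants, half-site ablations and random human genomic background sequences, printed on custom Agilent 4×180K protein-binding microarrays. Arrays were incubated 1 h with ligand-free nuclear receptor dimers in PBS pH 7.4, 2% milk, 0.02% Triton X-100, 1 mM DTT, 0.2 mg/mL BSA and 0.4 mg/ml salmon testes DNA. Antibodies against each partner (one per run) detected binding, and scanned fluorescence was regression-normalized. Binding z-scores use the random background probes as reference.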

[2] = system: LXRa:RXRa (NR concentration 270 nM, RXRa partner concentration 90 nM)
Procedure, shortened: as §1

[3] = system: LXRa homodimer (NR concentration 270 nM)
Procedure, shortened: as §1

[4] = system: LXRb:RXRa (NR concentration 270 nM, RXRa partner concentration 90 nM)
Procedure, shortened: as §1

[5] = system: LXRb homodimer (NR concentration 270 nM)
Procedure, shortened: as §1

[6] = system: PPARa:RXRa (NR concentration 270 nM, RXRa partner concentration 90 nM)
Procedure, shortened: as §1

[7] = system: PPARg:RXRa (NR concentration 180 nM, RXRa partner concentration 90 nM)
Procedure, shortened: as §1

[8] = system: PPARg:RXRa 270nM:90nM, anti-RXR (NR concentration 270 nM, RXRa partner concentration 90 nM)
Procedure, shortened: as §1

[9] = system: PPARg:RXRa 30nM:10nM, anti-RXR (NR concentration 30 nM, RXRa partner concentration 10 nM)
Procedure, shortened: as §1

[10] = system: PPARg:RXRa 90nM:30nM, anti-RXR (NR concentration 90 nM, RXRa partner concentration 30 nM)
Procedure, shortened: as §1

[11] = system: PPARg:RXRa DBDmut IVT, anti-RXR (DBD mutation: RXRa K156A/R161A, NR concentration 270 nM, RXRa partner concentration 90 nM)
Procedure, shortened: as §1

[12] = system: PPARg:RXRa IVT, anti-PPARg (NR concentration 270 nM, RXRa partner concentration 90 nM)
Procedure, shortened: as §1

[13] = system: PPARg DBDmut:RXRa IVT, anti-PPARg (DBD mutation: PPARg1 K132A/R137A, NR concentration 270 nM, RXRa partner concentration 90 nM)
Procedure, shortened: as §1

[14] = system: PPARg DBDmut IVT, anti-PPARg (DBD mutation: PPARg1 K132A/R137A, NR concentration 270 nM)
Procedure, shortened: as §1

[15] = system: PPARg homodimer (NR concentration 180 nM)
Procedure, shortened: as §1

[16] = system: PXR:RXRa (NR concentration 270 nM, RXRa partner concentration 90 nM)
Procedure, shortened: as §1

[17] = system: PXR homodimer (NR concentration 270 nM)
Procedure, shortened: as §1

[18] = system: RARa:RXR (NR concentration 270 nM, RXRa partner concentration 90 nM)
Procedure, shortened: as §1

[19] = system: RARa homodimer (NR concentration 270 nM)
Procedure, shortened: as §1

[20] = system: RARb:RXRa (NR concentration 270 nM, RXRa partner concentration 90 nM)
Procedure, shortened: as §1

Row | Sequence | PBM binding z-score [1] | PBM binding z-score [2] | PBM binding z-score [3] | PBM binding z-score [4] | PBM binding z-score [5] | PBM binding z-score [6] | PBM binding z-score [7] | PBM binding z-score [8] | PBM binding z-score [9] | PBM binding z-score [10] | PBM binding z-score [11] | PBM binding z-score [12] | PBM binding z-score [13] | PBM binding z-score [14] | PBM binding z-score [15] | PBM binding z-score [16] | PBM binding z-score [17] | PBM binding z-score [18] | PBM binding z-score [19] | PBM binding z-score [20]
1 | ATATGTCGGTTAGCTGGGGTCATTCAGACTAGGC | 3.68 | 4.3 | 2.96 | 4.36 | 1.24 | 4.39 | 1.86 | 2.65 | 0.599 | 1.75 | 1.3 | 2.25 | 0.889 | 0.777 | 1.85 | 5.49 | 3.48 | 5.05 | 0.853 | 2.62
2 | TCAGACAGGTGAAGGAAACTCAGGTACGCAGTCG | 0.911 | 1.04 | 0.00488 | 0.561 | 0.0545 | 1.05 | 0.717 | 2.37 | 4.29 | 3.32 | 2.96 | 0.598 | 0.181 | -0.163 | 0.667 | 0.502 | 0.224 | 0.564 | 0.502 | 0.976
3 | CCTACTGGGCCATTCAGAGGTCATTCATCATATG | 2.68 | 4.55 | 6.9 | 4.38 | 0.909 | 3.72 | 2.08 | 3.3 | 0.754 | 2.26 | 4.22 | 4.45 | -0.0468 | 0.03 | 2.18 | 4.81 | 2.5 | 4.07 | 0.581 | 2.9
4 | CCTTTTAGTTGACCATAAGGGCAACCGAAGCTCG | 0.795 | 0.621 | 0.344 | 0.707 | 1.3 | 0.649 | 0.247 | 0.669 | 0.0181 | 0.427 | 0.494 | 1.26 | 0.935 | 0.61 | 1.45 | 0.87 | 0.536 | 0.957 | 1.78 | 1.86
5 | TCTTGTAGATCAAAGGTTAAGAGAGCCGAAGCCT | 1.58 | 1.77 | 0.0362 | 1.91 | -0.272 | 4.75 | 8.74 | 8.28 | 8.05 | 8.92 | 1.9 | 3.87 | 0.236 | -0.197 | 0.759 | 1.87 | -0.162 | 3.06 | 0.341 | 1.9
6 | TCTATTAGTAGAAGGGCAACCGACGAGTCCGTTT | 0.288 | 0.212 | 0.0189 | 0.17 | -0.103 | 0.688 | 0.23 | 1.93 | 3.29 | 2.44 | 1.9 | 0.562 | 0.63 | -0.0614 | 0.492 | 0.479 | 0.325 | 0.693 | 0.276 | 1.36
7 | CCAGAGAGGTGAGAAGGTAACTCAGCCTCGATTA | 0.595 | 0.597 | -0.207 | 1.02 | -0.739 | 2.17 | 0.83 | 1.36 | 0.216 | 0.457 | 2.21 | 1.69 | -0.147 | -0.518 | 0.918 | 0.339 | 0.0728 | 1.04 | -0.0942 | 1.57
8 | ATCGAGAGGTCGAAGGTGAGTATACCCACCCGAA | 3.03 | 2.43 | -0.396 | 1.74 | -0.284 | 4.07 | 3.99 | 3.99 | 1.81 | 3.84 | -0.545 | 1.62 | 0.516 | 0.104 | 0.129 | 2.42 | -0.494 | 3.29 | -0.646 | 2.8
9 | ATCGAAAGGTCGAAGGTGAATATACCCACCCGAA | 5.04 | 4.06 | 0.547 | 3.42 | 0.763 | 5.24 | 5.61 | 5.45 | 2.92 | 4.71 | 0.205 | 2.75 | 0.488 | 1.25 | 2.07 | 3.5 | 0.328 | 5.15 | 0.699 | 4.04
10 | CCTACTGGGCCACGAAAGGTCATTGAGTCAGTGA | 3.83 | 5.32 | 5.25 | 4.4 | 0.561 | 4.87 | 5.06 | 5.06 | 2.55 | 4.22 | 5.96 | 6.12 | 0.241 | -0.3 | 3.76 | 5.49 | 1.93 | 5.72 | 1.51 | 4.04
11 | GCTCGGAGGACAAGGTGAGAGCTTTGTCCGTAGA | -0.399 | -0.339 | -1.2 | -0.463 | -1.12 | -0.0348 | -0.809 | -0.0501 | -1.12 | -0.422 | -0.575 | 0.359 | -0.51 | -0.882 | -0.374 | -0.472 | -0.908 | -0.166 | -1.13 | 1.52
12 | AATTCAGGGTCATCGTAGGCCAGAGTACGCACAG | 7.63 | 6.71 | 4.2 | 5.55 | 2.29 | 6.2 | 7.36 | 7.02 | 3.49 | 5.72 | 3.42 | 4.57 | 2.45 | 3.09 | 2.85 | 5.49 | 1.43 | 5.54 | 1.45 | 4.45
13 | TCTAGTTGGTCAAAGGTCACAGACTCGAAATGCG | 6.15 | 6.04 | 3.48 | 5.55 | 1.44 | 6.87 | 11.5 | 10 | 10.8 | 11.2 | 3.8 | 6.51 | 1.4 | 1.43 | 5.86 | 6.19 | 1.54 | 7.67 | 3.5 | 5.12
14 | TAGCCGAGGTCATGGGCCAGTATACCACGCGAAC | 7.63 | 5.96 | 0.925 | 4.99 | 0.79 | 6.28 | 7.45 | 7.21 | 3.43 | 5.67 | 1.94 | 4.59 | 1.31 | 0.953 | 2.7 | 5.24 | 0.728 | 5.62 | 0.741 | 5.01

Reference: the supplement of paper PMC6555819
